Compound activity (PubChem BioAssay)
Compounds with a hit are over-represented: about 2% of the library has one in this group of screens.
M1 PAM parental – nonselective activator or artifact in parental CHO-K1 calcium assay | 360,000 compounds, 0.02% hits | AID 602247 | activation, % at 3 µM | ATP EC20, Fluo-8 calcium fluorescence; 0% at ATP EC20, 100% at ATP max;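 active = activation above the run cutoff, the mean activation of all test compounds plus 3 SD, cut at about 40% in these data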;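 note: peak over basal fluorescence ratio in a 140 s read after ATP addition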
CHRM4 antagonist – CHRM4 antagonism in calcium assay. 360,000 compounds, 0.73% hits. inhibition, % at 3 µM. CHO-hM4 cells, ACh EC80, Fluo-8 calcium fluorescence. P08173;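 active = inhibition above its plate's cutoff, the mean inhibition of sample wells plus 3 SD, cut at about 27% in these data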;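 note: 0% = acetylcholine EC80 with DMSO and 100% = DMSO without agonist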
Target sequence (P08173 whole entry, looked up): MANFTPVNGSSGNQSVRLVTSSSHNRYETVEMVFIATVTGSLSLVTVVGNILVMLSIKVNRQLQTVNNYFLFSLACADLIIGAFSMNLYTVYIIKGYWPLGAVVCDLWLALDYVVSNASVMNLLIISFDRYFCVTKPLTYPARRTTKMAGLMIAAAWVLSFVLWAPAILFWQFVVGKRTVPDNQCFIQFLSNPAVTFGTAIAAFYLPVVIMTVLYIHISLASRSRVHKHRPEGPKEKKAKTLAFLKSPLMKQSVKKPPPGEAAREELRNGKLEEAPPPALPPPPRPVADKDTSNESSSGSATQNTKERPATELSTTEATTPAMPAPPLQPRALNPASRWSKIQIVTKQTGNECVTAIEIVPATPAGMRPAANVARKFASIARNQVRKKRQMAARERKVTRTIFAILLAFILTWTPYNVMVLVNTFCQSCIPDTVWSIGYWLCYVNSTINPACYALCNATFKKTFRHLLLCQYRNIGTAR
CHO-K1 Ca ag – M1 agonist counterscreen hit in parental CHO-K1 cells | activation, % at 3 µM | Fluo-8 calcium fluorescence; scaled to maximal ATP response, vehicle zero | 360,000 compounds, 0.48% hits; in the data active = activation above about 15%;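 note: untransfected CHO-K1 host cells lacking M1 receptor as counterscreen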
M4 ag – agonists of human muscarinic M4 receptor (CHRM4). P08173. CHO-K1 hM4/Gqi5, Fluo-8 calcium fluorescence; vehicle 0%, full acetylcholine response 100%. activation, % at 3 µM. 360,000 compounds, 0.14% hits. AID 624127;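 active = activation above the run mean over all test wells plus 3 SD, cut at about 32% in these data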;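 note: peak over basal fluorescence ratio per well then scaled between controls; 0% = DMSO wells and 100% = acetylcholine at EC100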
M4 PAM – potentiates acetylcholine response at human M4 receptor; P08173; CHO-K1 hM4/Gqi5, Fluo-8 calcium fluorescence, ACh EC20; 0% = ACh EC20, 100% = maximal ACh; activation, % at 3 µM; 360,000 compounds, 0.4% hits;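 active = activation above its plate's cutoff, the mean activation of sample wells plus 3 SD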
CHO-K1 Ca antag – M1 antagonist counterscreen hit in parental CHO-K1 cells. AID 602250. 360,000 compounds, 0.6% hits. ATP-induced calcium, Fluo-8 fluorescence. inhibition, % at 3 µM;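 active = inhibition above a per-plate cutoff, the plate's mean sample inhibition plus 3 SD, cut at about 24% in these data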;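 note: 0% = DMSO plus EC80 ATP and 100% = DMSO alone without ATP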
Numbers without * were called inactive.

SMILES	M1 PAM parental	CHRM4 antagonist	CHO-K1 Ca ag	M4 ag	M4 PAM	CHO-K1 Ca antag
COC(=O)N/N=C(\C)c1ccc(-n2ccnc2)cc1	-11	-4	0	1	0	4
CC1CCN(CC(=O)Nc2ccc3c(c2)OCO3)CC1	5	-4	17*	0	1	3
O=C(NCC1CCCO1)C(C(=O)c1ccc(F)cc1)n1ccccc1=O (centres undefined)	-7	9	0	0	-8	31*
Cc1cc2cc(CN(CCN3CCOCC3)C(=O)Nc3ccccc3F)c(=O)[nH]c2cc1C	14	-3	1	1	9	-7
Cc1sc2ncnc(N3CCC(C(=O)Nc4ccc(C#N)cc4)CC3)c2c1C	12	1	2	3	24*	2
CCOC(=O)c1ccc(NC(=O)c2ccc(C)c(S(=O)(=O)N3CCOCC3)c2)cc1	1	39*	13	18	-11	30*
O=C(C[n+]1cc(-c2ccc(Cl)cc2)n2c1CCC2)Nc1nc(-c2ccc(F)cc2)cs1	12	-5	18*	1	0	4
COc1cc(C(=O)Nc2ccc3c(c2)N(C(=O)CCN(C)C)c2ccccc2CC3)cc(OC)c1OC	16	30*	0	1	-21	-3
COc1cccc2cc(C(=O)Nc3ccccc3Cl)/c(=N/NS(=O)(=O)c3ccccc3)oc12	14	0	1	2	1	-13
O=C1CCCN2N=C(SCC(=O)Nc3ccccc3C(F)(F)F)SC2=N1	-8	13	1	1	-4	-6
O=C(Nc1ccc([N+](=O)[O-])cc1)Nc1ccc(OC(F)F)c(Cl)c1	8	17	32*	11	-13	25*
CCn1c(COC(=O)CNC(=O)c2ccccc2)nc2cc(S(=O)(=O)N(C)C)ccc21	3	6	1	0	-4	0
O=[N+]([O-])c1cccc(COc2ccc(CN3CCCCC3)cc2)c1	-7	56*	2	5	-17	-5
C[C@H](CO)N1C[C@H](C)[C@@H](CN(C)S(=O)(=O)c2ccc(Cl)cc2)Oc2ccc(NS(=O)(=O)c3ccccc3)cc2CC1=O	18	-15	0	3	9	-10
CCCS(=O)(=O)NC(=O)C1(C)CCCN(C(=O)c2cncc(Br)c2)C1 (centres undefined)	14	-2	2	0	0	-1
CSCCC(NS(=O)(=O)c1ccc(Cl)cc1)C(=O)OCC(=O)c1c(C)[nH]c2ccccc12 (centres undefined)	12	33*	4	15	-13	1
CC1(C(=O)Nc2cccc3cccnc23)CCN1Cc1csc2ccccc12 (centres undefined)	51*	-1	1	0	-4	-36
CC1(C(=O)NS(=O)(=O)c2ccccc2Cl)CCN1C(=O)CC1CCCC1 (centres undefined)	-4	-11	0	1	15*	-15
O=Cc1ccc(N2CCCC2)c([N+](=O)[O-])c1	23	0	0	1	-2	-14
CC1(Oc2cccc(F)c2)CCN(Cc2csc3ccccc23)C1 (centres undefined)	13	7	0	-2	-4	-18
Cc1csc(/C(=N\O)c2csc(C)n2)n1	0	-3	0	2	21*	-12
CC(NS(=O)(=O)c1ccc(F)cc1)C(c1cccs1)N1CCOCC1 (centres undefined)	20	54*	0	1	-14	-15
O=C(CN1C(=O)NC2(CCCC2)C1=O)Nc1ccc(F)cc1	5	42*	1	1	38*	-4
O=C(NCCOc1ccccc1)c1ccccc1SCC(=O)N1CCCC1	13	7	1	2	-1	-7
CCCNC1=C(C)C(=O)CC1	-8	12	0	0	1	24*
SMILES	M1 PAM parental	CHRM4 antagonist	CHO-K1 Ca ag	M4 ag	M4 PAM	CHO-K1 Ca antag
COC(=O)Cc1ccc(OC(=O)CCS(=O)(=O)c2ccc(C)cc2)cc1	1	-1	1	0	0	-9
Cc1cc(C)nc(NS(=O)(=O)c2ccc(NC(=O)c3cccc(N4C(=O)CCC4=O)c3)cc2)n1	9	6	-1	2	25*	-1
Cc1nnc(SCc2cc(=O)[nH]c(N3CCCCC3)n2)s1	14	1	0	0	22	-5
COc1ccc(S(=O)(=O)N2CCCCCC2)cc1C(=O)NCc1ccccc1Cl	13	-3	4	0	26*	-13
CCCS(=O)(=O)NC(=O)C1(C)CCCN(C(=O)c2ccc3ccccc3c2)C1 (centres undefined)	16	-6	1	1	17*	1
O=C(NCC1(N2CCCCC2)CCCCC1)c1ccc(NS(=O)(=O)c2ccccc2)cc1	-4	1	1	0	3	28*
NCCCC(=O)N1c2ccccc2Sc2ccccc21	28	42*	0	1	-14	-13
COc1ccc(CN2C[C@@H](CO)O[C@@H](n3cnc4c(N5CCN(CCO)CC5)ncnc43)C2)cc1	19	-2	0	0	6	-5
CC(C)(C)c1ccc(OCCC(=O)OCC(=O)NCc2ccccc2)cc1	-22	-5	2	13	4	6
O=C(COc1ccc2c(-c3ccccc3)cc(=O)oc2c1)N[C@@H](Cc1c[nH]c2ccc(O)cc12)C(=O)O	8	-22	0	0	8	-11
C#CC[N+](C)(C)CCCCCCCCCCCC	29	53*	24*	0	-15	-7
CN(C)C(=O)CCc1ccc2c3c([nH]c2c1)[C@]1(C)[C@@H](C(=O)N2CCCCC2)C[C@H](CC(=O)NCCN2CCOCC2)C(=O)N1CC3	8	1	1	0	-2	-11
OC(c1cc(-c2cccc(Cl)c2)nc2ccccc12)C1CCCCN1 (centres undefined)	12	37*	27*	23	11	15
CC(=O)C[C@H](O)CC(=O)[C@H]1OC(=O)CCCCCc2ccccc21	14	-6	1	0	-2	-5
CC[C@]12c3[nH]c4cc(CCC(=O)N(C)C)ccc4c3CCN1C(=O)[C@@H](CC(=O)NCCCOC)C[C@@H]2C(=O)N1CCN(C(=O)c2ccco2)CC1	18	3	1	0	0	-7
O=C(Nc1ccc2c(c1)OCO2)Nc1ccc2c(c1)OCO2	-4	3	1	3	-8	8
CN(Cc1ccccc1)C(=O)c1ccc(NC(=O)Cc2cccc(NC(=O)C3CCCN(C(=O)C4CCC4)C3)c2)cc1 (centres undefined)	16	25	1	0	-7	-11
O=C(O)C(Cc1ccccc1)N1C(=O)C=CC1=O (centres undefined)	15	0	1	0	-2	-5
O=C(NCc1ccccc1Cl)c1ccc2nnsc2c1	7	7	6	11	-27	-9
O=C1C[C@@H](c2ccc(O)cc2)Oc2cc(O)cc(O)c21	3	-10	2	1	4	-18
